# Publication PMC7862700, “An all-to-all approach to the identification of sequence-specific readers for epigenetic DNA modifications on cytosine”
# Tests used:
# Experiment in all cases: DAPPL (digital affinity profiling via proximity ligation, sequencing); 10 mM Tris-HCl pH 7.5, 50 mM NaCl, 1 mM DTT, 4% glycerol, room temperature, 30 min; GST-TFs on glutathione beads, 16-mer random dsDNA library, 0.1% formaldehyde crosslink after washing; high values mean tight binding
# FEV = biological target: T1, FEV (Homo sapiens, UniProt Q99581 1-238); conditions: protein: recombinant; tags: N-terminal GST; dsDNA, one strand shown
# T1 sequence: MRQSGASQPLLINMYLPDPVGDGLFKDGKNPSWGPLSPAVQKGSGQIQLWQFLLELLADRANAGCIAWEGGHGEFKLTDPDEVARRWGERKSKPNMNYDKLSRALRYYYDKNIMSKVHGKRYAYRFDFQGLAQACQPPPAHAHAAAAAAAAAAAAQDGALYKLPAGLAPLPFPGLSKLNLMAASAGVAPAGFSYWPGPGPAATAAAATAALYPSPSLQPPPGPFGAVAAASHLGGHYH
# Summary of the method: (§1)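 In yeast, human transcription factors were expressed with a GST fusion, then pulled down on glutathione beads and given DNA barcodes. Pooled with a tag-only sample, they were exposed to 200 nmole of a 16-mer random double-stranded DNA library (Tris/NaCl/DTT/glycerol buffer, room temperature, 30 min), washed, crosslinked with 0.1% formaldehyde, proximity-ligated using BsaI/T4 ligase for 1 h at 37 °C, PCR-amplified and read on an Illumina NextSeq500. Each hexamer's frequency of reads for a factor, divided by the matching frequency for the tag-only sample, gives the binding signal.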
# ETV5 = ETV5 (Homo sapiens, UniProt P41161 1-510); conditions: protein: recombinant; tags: N-terminal GST; dsDNA, one strand shown
# Chain of ETV5 (P41161 whole entry): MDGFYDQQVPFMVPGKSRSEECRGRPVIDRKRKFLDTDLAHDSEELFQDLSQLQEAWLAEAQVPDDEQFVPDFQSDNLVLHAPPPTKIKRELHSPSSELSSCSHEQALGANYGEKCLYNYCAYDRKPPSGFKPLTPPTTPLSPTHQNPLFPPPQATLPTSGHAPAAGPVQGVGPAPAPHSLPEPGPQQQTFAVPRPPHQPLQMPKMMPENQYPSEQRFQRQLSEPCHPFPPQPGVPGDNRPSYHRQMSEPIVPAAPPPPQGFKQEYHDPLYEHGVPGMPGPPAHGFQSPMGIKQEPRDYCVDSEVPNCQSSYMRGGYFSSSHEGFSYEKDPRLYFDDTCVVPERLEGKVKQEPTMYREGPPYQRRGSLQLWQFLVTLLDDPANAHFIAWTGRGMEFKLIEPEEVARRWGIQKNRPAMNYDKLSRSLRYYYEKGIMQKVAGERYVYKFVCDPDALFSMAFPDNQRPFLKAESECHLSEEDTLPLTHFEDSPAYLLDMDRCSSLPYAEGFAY
# Summary of the method: as §1
# HSF1 = HSF1 (Homo sapiens, UniProt Q00613 1-529); conditions: protein: recombinant; tags: N-terminal GST; chain copies: 3; dsDNA, one strand shown
# Chain of HSF1 (Q00613 whole entry): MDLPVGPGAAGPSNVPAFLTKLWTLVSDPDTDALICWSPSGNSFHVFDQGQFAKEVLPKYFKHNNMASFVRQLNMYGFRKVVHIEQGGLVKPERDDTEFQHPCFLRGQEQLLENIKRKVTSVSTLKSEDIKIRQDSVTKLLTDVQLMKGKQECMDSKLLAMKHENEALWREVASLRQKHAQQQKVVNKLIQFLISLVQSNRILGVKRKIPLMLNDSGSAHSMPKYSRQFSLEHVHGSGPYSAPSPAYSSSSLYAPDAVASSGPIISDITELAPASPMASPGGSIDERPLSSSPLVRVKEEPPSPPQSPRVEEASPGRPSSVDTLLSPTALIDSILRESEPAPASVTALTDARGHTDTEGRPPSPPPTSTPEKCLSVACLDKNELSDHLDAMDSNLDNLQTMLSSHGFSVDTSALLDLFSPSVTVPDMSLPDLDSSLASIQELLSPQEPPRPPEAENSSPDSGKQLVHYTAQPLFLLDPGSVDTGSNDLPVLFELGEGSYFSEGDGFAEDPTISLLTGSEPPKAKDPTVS
# Summary of the method: as §1
# SPIC = biological target: T2, SPIC (Homo sapiens, UniProt Q8N5J4 1-248); conditions: protein: recombinant; tags: N-terminal GST; dsDNA, one strand shown
# T2 sequence: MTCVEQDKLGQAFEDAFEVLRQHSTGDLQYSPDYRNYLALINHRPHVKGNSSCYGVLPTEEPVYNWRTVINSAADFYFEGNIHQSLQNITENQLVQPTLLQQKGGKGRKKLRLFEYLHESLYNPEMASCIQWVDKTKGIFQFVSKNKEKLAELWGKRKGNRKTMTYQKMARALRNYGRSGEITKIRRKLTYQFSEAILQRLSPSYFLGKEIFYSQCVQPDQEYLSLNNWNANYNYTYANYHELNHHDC
# Summary of the method: as §1
# ELF4 = ELF4 (Homo sapiens, UniProt Q99607 1-663); conditions: protein: recombinant; tags: N-terminal GST; dsDNA, one strand shown
# Chain of ELF4 (Q99607 whole entry): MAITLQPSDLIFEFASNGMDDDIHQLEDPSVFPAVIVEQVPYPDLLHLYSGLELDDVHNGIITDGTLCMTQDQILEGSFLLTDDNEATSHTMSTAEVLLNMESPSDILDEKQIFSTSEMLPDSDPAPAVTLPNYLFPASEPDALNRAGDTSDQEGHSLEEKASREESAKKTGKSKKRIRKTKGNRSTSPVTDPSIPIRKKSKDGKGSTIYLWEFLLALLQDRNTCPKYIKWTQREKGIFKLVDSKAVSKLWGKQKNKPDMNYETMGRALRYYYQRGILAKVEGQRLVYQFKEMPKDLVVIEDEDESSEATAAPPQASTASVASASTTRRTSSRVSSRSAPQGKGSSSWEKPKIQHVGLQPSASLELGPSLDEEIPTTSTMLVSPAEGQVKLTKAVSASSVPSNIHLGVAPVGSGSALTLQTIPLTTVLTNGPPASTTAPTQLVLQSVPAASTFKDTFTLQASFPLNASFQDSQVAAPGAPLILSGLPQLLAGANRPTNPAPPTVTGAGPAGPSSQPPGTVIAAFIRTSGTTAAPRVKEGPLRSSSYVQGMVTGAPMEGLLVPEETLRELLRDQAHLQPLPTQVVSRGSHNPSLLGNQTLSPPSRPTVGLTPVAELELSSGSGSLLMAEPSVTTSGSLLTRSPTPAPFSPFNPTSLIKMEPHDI
# Summary of the method: as §1
# ETV1 = ETV1 (Homo sapiens, UniProt P50549 1-477); conditions: protein: recombinant; tags: N-terminal GST; dsDNA, one strand shown
# Chain of ETV1 (P50549 whole entry): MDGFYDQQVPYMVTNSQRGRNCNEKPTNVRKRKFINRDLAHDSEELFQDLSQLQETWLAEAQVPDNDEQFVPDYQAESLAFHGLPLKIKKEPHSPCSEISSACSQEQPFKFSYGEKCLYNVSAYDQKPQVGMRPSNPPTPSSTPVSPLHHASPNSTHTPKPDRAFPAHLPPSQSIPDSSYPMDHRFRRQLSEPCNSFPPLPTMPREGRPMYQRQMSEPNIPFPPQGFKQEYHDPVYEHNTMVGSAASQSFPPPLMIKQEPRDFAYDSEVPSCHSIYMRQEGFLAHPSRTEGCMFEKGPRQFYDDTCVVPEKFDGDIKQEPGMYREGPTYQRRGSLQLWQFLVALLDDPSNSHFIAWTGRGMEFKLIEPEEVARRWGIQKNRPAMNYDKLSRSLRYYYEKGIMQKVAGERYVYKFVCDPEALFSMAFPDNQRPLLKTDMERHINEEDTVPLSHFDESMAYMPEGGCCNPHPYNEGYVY
# Summary of the method: as §1
# ETV2 = biological target: T3, ETV2 (Homo sapiens, UniProt O00321 1-342); conditions: protein: recombinant; tags: N-terminal GST; dsDNA, one strand shown
# T3 sequence: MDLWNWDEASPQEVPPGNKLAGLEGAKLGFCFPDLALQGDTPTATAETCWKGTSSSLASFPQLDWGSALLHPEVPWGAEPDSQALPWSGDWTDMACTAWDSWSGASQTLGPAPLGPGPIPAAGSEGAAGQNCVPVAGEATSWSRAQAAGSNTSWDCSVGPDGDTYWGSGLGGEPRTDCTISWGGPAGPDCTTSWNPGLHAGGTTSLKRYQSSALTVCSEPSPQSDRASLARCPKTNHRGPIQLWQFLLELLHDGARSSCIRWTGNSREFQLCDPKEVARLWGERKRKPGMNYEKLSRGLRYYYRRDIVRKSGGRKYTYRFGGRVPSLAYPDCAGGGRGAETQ
# Summary of the method: as §1
# ELF3 = biological target: T4, ELF3 (Homo sapiens, UniProt P78545 1-371); conditions: protein: recombinant; tags: N-terminal GST; dsDNA, one strand shown
# T4 sequence: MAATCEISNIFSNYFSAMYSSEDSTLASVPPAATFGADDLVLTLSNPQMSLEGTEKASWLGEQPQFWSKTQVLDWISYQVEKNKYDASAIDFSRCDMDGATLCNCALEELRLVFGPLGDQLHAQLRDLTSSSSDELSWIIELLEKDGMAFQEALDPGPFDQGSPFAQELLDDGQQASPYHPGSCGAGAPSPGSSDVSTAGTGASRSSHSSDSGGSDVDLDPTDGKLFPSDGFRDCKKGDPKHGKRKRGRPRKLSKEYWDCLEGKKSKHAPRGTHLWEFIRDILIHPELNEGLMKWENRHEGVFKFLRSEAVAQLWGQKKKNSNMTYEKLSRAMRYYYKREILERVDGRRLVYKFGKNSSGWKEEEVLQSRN
# Summary of the method: as §1
# ELK4 = biological target: T5, ELK4 (Homo sapiens, UniProt P28324-2 1-405); conditions: protein: recombinant; tags: N-terminal GST; dsDNA, one strand shown
# T5 sequence: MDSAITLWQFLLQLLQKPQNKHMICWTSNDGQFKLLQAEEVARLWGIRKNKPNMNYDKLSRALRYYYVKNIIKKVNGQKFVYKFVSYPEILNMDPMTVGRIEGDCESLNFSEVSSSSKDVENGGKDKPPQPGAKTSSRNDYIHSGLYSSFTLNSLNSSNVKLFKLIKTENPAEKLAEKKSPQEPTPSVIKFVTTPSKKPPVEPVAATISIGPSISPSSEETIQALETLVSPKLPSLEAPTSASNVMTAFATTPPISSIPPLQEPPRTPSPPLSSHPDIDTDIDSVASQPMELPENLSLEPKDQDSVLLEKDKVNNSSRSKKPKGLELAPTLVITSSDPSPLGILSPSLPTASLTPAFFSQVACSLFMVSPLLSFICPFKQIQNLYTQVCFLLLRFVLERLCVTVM
# Summary of the method: as §1
# CRX = CRX (Homo sapiens, UniProt O43186 1-299); conditions: protein: recombinant; tags: N-terminal GST; dsDNA, one strand shown
# Chain of CRX (O43186 whole entry): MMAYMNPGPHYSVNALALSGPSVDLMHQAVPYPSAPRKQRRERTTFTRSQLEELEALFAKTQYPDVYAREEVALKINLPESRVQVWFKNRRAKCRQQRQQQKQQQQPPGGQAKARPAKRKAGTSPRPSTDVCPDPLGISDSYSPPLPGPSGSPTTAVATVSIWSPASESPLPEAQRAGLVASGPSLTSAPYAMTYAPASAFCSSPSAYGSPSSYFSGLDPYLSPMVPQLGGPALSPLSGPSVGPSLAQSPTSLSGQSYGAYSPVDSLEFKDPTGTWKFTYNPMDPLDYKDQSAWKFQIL
# Summary of the method: as §1
sequence,measurement,setting,value
CTCGTG,binding signal,FEV,"1.05 fold enrichment (6-mer frequency, TF over GST control)"
same,binding signal,ETV5,"1.03 fold enrichment (6-mer frequency, TF over GST control)"
same,binding signal,HSF1,"1.18 fold enrichment (6-mer frequency, TF over GST control)"
same,binding signal,SPIC,"1.03 fold enrichment (6-mer frequency, TF over GST control)"
same,binding signal,ELF4,"1.21 fold enrichment (6-mer frequency, TF over GST control)"
same,binding signal,ETV1,"1.18 fold enrichment (6-mer frequency, TF over GST control)"
AAACGA,binding signal,FEV,"1.09 fold enrichment (6-mer frequency, TF over GST control)"
same,binding signal,ETV5,"1.1 fold enrichment (6-mer frequency, TF over GST control)"
same,binding signal,HSF1,"1.09 fold enrichment (6-mer frequency, TF over GST control)"
same,binding signal,SPIC,"1.02 fold enrichment (6-mer frequency, TF over GST control)"
same,binding signal,ELF4,"1.08 fold enrichment (6-mer frequency, TF over GST control)"
same,binding signal,ETV2,"1.1 fold enrichment (6-mer frequency, TF over GST control)"
same,binding signal,ELF3,"1.11 fold enrichment (6-mer frequency, TF over GST control)"
same,binding signal,ETV1,"1.03 fold enrichment (6-mer frequency, TF over GST control)"
TAACGG,binding signal,FEV,"1.1 fold enrichment (6-mer frequency, TF over GST control)"
same,binding signal,ETV5,"1.09 fold enrichment (6-mer frequency, TF over GST control)"
same,binding signal,HSF1,"1.03 fold enrichment (6-mer frequency, TF over GST control)"
same,binding signal,SPIC,"1.07 fold enrichment (6-mer frequency, TF over GST control)"
same,binding signal,ELK4,"1.02 fold enrichment (6-mer frequency, TF over GST control)"
same,binding signal,ETV2,"1.11 fold enrichment (6-mer frequency, TF over GST control)"
same,binding signal,CRX,"1.21 fold enrichment (6-mer frequency, TF over GST control)"
same,binding signal,ETV1,"1.04 fold enrichment (6-mer frequency, TF over GST control)"
CTTACG,binding signal,FEV,"1.06 fold enrichment (6-mer frequency, TF over GST control)"
same,binding signal,ETV5,"1.12 fold enrichment (6-mer frequency, TF over GST control)"
same,binding signal,HSF1,"1.14 fold enrichment (6-mer frequency, TF over GST control)"
same,binding signal,SPIC,"1.02 fold enrichment (6-mer frequency, TF over GST control)"
same,binding signal,ELF4,"1.14 fold enrichment (6-mer frequency, TF over GST control)"
same,binding signal,ETV2,"1.1 fold enrichment (6-mer frequency, TF over GST control)"
same,binding signal,ELF3,"1.11 fold enrichment (6-mer frequency, TF over GST control)"
same,binding signal,CRX,"1.5 fold enrichment (6-mer frequency, TF over GST control)"
ATACCA,binding signal,FEV,"1.08 fold enrichment (6-mer frequency, TF over GST control)"
same,binding signal,ETV5,"1.01 fold enrichment (6-mer frequency, TF over GST control)"
same,binding signal,HSF1,"1.03 fold enrichment (6-mer frequency, TF over GST control)"
same,binding signal,SPIC,"1.03 fold enrichment (6-mer frequency, TF over GST control)"
same,binding signal,ELF4,"1.09 fold enrichment (6-mer frequency, TF over GST control)"
same,binding signal,ETV2,"1.08 fold enrichment (6-mer frequency, TF over GST control)"
same,binding signal,CRX,"1.04 fold enrichment (6-mer frequency, TF over GST control)"
same,binding signal,ETV1,"1.05 fold enrichment (6-mer frequency, TF over GST control)"
TCAAAT,binding signal,FEV,"1.1 fold enrichment (6-mer frequency, TF over GST control)"
same,binding signal,ETV5,"1.09 fold enrichment (6-mer frequency, TF over GST control)"
same,binding signal,HSF1,"1.15 fold enrichment (6-mer frequency, TF over GST control)"
same,binding signal,SPIC,"1.12 fold enrichment (6-mer frequency, TF over GST control)"
same,binding signal,ELK4,"1.04 fold enrichment (6-mer frequency, TF over GST control)"
same,binding signal,ETV2,"1.1 fold enrichment (6-mer frequency, TF over GST control)"
same,binding signal,ELF3,"1.15 fold enrichment (6-mer frequency, TF over GST control)"
same,binding signal,CRX,"1.32 fold enrichment (6-mer frequency, TF over GST control)"
same,binding signal,ETV1,"1.13 fold enrichment (6-mer frequency, TF over GST control)"
GTACTA,binding signal,FEV,"1.12 fold enrichment (6-mer frequency, TF over GST control)"
same,binding signal,ETV5,"1.14 fold enrichment (6-mer frequency, TF over GST control)"
same,binding signal,HSF1,"1.15 fold enrichment (6-mer frequency, TF over GST control)"
same,binding signal,SPIC,"1.11 fold enrichment (6-mer frequency, TF over GST control)"
same,binding signal,ELF4,"1.08 fold enrichment (6-mer frequency, TF over GST control)"
same,binding signal,ETV2,"1.21 fold enrichment (6-mer frequency, TF over GST control)"
same,binding signal,CRX,"1.12 fold enrichment (6-mer frequency, TF over GST control)"
same,binding signal,ETV1,"1.13 fold enrichment (6-mer frequency, TF over GST control)"
GGAACA,binding signal,FEV,"1.01 fold enrichment (6-mer frequency, TF over GST control)"
same,binding signal,ETV5,"1.16 fold enrichment (6-mer frequency, TF over GST control)"
same,binding signal,HSF1,"1.32 fold enrichment (6-mer frequency, TF over GST control)"
same,binding signal,SPIC,"1.1 fold enrichment (6-mer frequency, TF over GST control)"
same,binding signal,ELF4,"1 fold enrichment (6-mer frequency, TF over GST control)"
same,binding signal,ETV2,"1.11 fold enrichment (6-mer frequency, TF over GST control)"
same,binding signal,ELF3,"1.09 fold enrichment (6-mer frequency, TF over GST control)"
same,binding signal,ETV1,"1.08 fold enrichment (6-mer frequency, TF over GST control)"
